# Measurements taken from PubChem BioAssay (EPA / NIEHS).
# The source made the active and inactive calls. How the source made its calls: active means hit-call score of the fitted dose curve at least 0.9, where 1 is the maximum; inactive means score below 0.9.
# Experiments:
# Settings in all cases: mRNA level, 48 h; actives raise or lower the signal
# [1] = read-out: matrix metalloproteinase-3 (MMP3), MMP3 (gene 4314); experiment: LTEA_HepaRG_MMP3: Life Technologies and Expression Analysis (LTEA) Assay for matrix metalloproteinase-3 (MMP3) using HepaRG (AID 2283519)
# Outline: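 Differentiated human HepaRG cells, plated 48 h on collagen I, were exposed in duplicate for 48 h in serum-free induction medium to eight half-log concentrations up to 100 uM in 0.5% DMSO. MMP3 mRNA was quantified by TaqMan qRT-PCR, normalised to ACTB, GAPDH and POLR2A.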
# [2] = read-out: Paternally Expressed 10 (PEG10), PEG10 (gene 23089); experiment: LTEA_HepaRG_PEG10: Life Technologies and Expression Analysis (LTEA) Assay for Paternally Expressed 10 (PEG10) using HepaRG (AID 2283520)
# Outline: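 Differentiated HepaRG cells, plated 48 h then switched to serum-free induction medium, were exposed in duplicate for 48 h to eight half-log concentrations topping at 100 uM in 0.5% DMSO. PEG10 mRNA was quantified by TaqMan qRT-PCR, normalised to ACTB, GAPDH and POLR2A.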
# [3] = read-out: Nuclear factor NF-kappa-B p105 subunit (Homo sapiens) (UniProt P19838); experiment: LTEA_HepaRG_NFKB1: Life Technologies and Expression Analysis (LTEA) Assay for Nuclear Factor Kappa B Subunit 1 (NFKB1) using HepaRG (AID 2283521);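 on outcome: TaqMan qRT-PCR transcript normalised to ACTB GAPDH and POLR2A housekeeping genes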
# Outline: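 Human HepaRG cells receive eight half-log concentrations, highest 100 uM, for 48 h. NFKB1 expression is then quantified by qRT-PCR and analysed for up- or down-regulation relative to 0.5% DMSO vehicle.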
# [4] = read-out: Protein phosphatase 2A (PPP2R4), PTPA (gene 5524); experiment: LTEA_HepaRG_PPP2R4: Life Technologies and Expression Analysis (LTEA) Assay for Protein phosphatase 2A (PPP2R4) using HepaRG (AID 2283522)
# Outline: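 Differentiated HepaRG cells in serum-free induction medium were exposed in duplicate for 48 h to eight concentrations, top 100 uM with half-log dilutions, in 0.5% DMSO. PPP2R4 mRNA was quantified by TaqMan qRT-PCR, normalized to ACTB, GAPDH and POLR2A.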
# [5] = read-out: Phosphatase and tensin (PTEN), PTEN (gene 5728); experiment: LTEA_HepaRG_PTEN: Life Technologies and Expression Analysis (LTEA) Assay for Phosphatase and tensin (PTEN) using HepaRG (AID 2283523)
# Outline: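 Differentiated human HepaRG cells, plated 48 h then switched to serum-free induction medium, were exposed in duplicate for 48 h to eight half-log concentrations up to 100 uM in 0.5% DMSO. PTEN mRNA measured by TaqMan qRT-PCR, normalized to ACTB/GAPDH/POLR2A, bidirectional fit versus DMSO.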
# [6] = read-out: solute carrier (SLC22A1), SLC22A1 (gene 6580); experiment: LTEA_HepaRG_SLC22A1: Life Technologies and Expression Analysis (LTEA) Assay for solute carrier (SLC22A1) using HepaRG (AID 2283524)
# Outline: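 Human HepaRG cells were plated 48 h, switched to serum-free induction medium, then exposed in duplicate for 48 h to 8-point half-log series from 100 uM in 0.5% DMSO. SLC22A1 mRNA measured by qRT-PCR, normalized to ACTB/GAPDH/POLR2A, fitted bidirectionally versus DMSO.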
# [7] = read-out: Pyruvate Dehydrogenase Kinase 4 (PDK4), PDK4 (gene 5166); experiment: LTEA_HepaRG_PDK4: Life Technologies and Expression Analysis (LTEA) Assay for Pyruvate Dehydrogenase Kinase 4 (PDK4) using HepaRG (AID 2283525)
# Outline: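 Differentiated human HepaRG cells, pre-cultured 48 h, were exposed in duplicate for 48 h in serum-free induction medium to eight half-log concentrations up to 100 uM in 0.5% DMSO. PDK4 mRNA was quantified by qRT-PCR, normalized to ACTB, GAPDH and POLR2A, bidirectional fitting versus DMSO.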
# [8] = read-out: NAD(P)H dehydrogenase [quinone] 1 (NQO1), NQO1 (gene 1728); experiment: LTEA_HepaRG_NQO1: Life Technologies and Expression Analysis (LTEA) Assay for NAD(P)H dehydrogenase [quinone] 1 (NQO1) using HepaRG (AID 2283526)
# Outline: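 Differentiated HepaRG cells, plated 48 h and then switched to serum-free induction medium, were exposed in duplicate for 48 h to 8-point half-log concentrations up to 100 uM in 0.5% DMSO. mRNA measured by qRT-PCR, normalized to ACTB, GAPDH, POLR2A; bidirectional fit versus DMSO.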
# [9] = read-out: Nuclear factor erythroid 2-related factor 2 (Homo sapiens) (UniProt Q16236); experiment: LTEA_HepaRG_NFE2L2: Life Technologies and Expression Analysis (LTEA) Assay for Nuclear factor erythroid 2-related factor 2 (NFE2L2) Transcription Factor using HepaRG (AID 2283527);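 further: TaqMan qRT-PCR transcript level normalised to ACTB GAPDH and POLR2A housekeeping genes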
# Outline: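 Differentiated human HepaRG cells in serum-free induction medium were exposed for 48 h to eight concentrations (top 100 uM, half-log dilutions, 0.5% DMSO), in duplicate. NFE2L2 mRNA was quantified by TaqMan qRT-PCR, normalized to ACTB, GAPDH and POLR2A, with bidirectional fitting versus DMSO.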
# [10] = read-out: succinate dehydrogenase complex iron sulfur subunit B (SDHB), SDHB (gene 6390); experiment: LTEA_HepaRG_SDHB: Life Technologies and Expression Analysis (LTEA) Assay for succinate dehydrogenase complex iron sulfur subunit B (SDHB) using HepaRG (AID 2283528)
# Outline: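 A human HepaRG culture in serum-free induction medium received test chemicals for 48 h over an eight-point range capped at 100 uM. SDHB expression change was quantified by qRT-PCR.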
# [11] = read-out: Signal transducer and activator of transcription 3 (Homo sapiens) (UniProt P40763); experiment: LTEA_HepaRG_STAT3: Life Technologies and Expression Analysis (LTEA) Assay for Signal transducer and activator of transcription (STAT3) using HepaRG (AID 2283529)
# Outline: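 Differentiated human HepaRG cells in serum-free induction medium were exposed in duplicate for 48 h to eight half-log concentrations up to 100 uM in 0.5% DMSO. STAT3 mRNA was quantified by TaqMan qRT-PCR, normalized to ACTB, GAPDH and POLR2A, and fitted bidirectionally against DMSO.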
# [12] = read-out: solute carrier (SLCO1B1), SLCO1B1 (gene 10599); experiment: LTEA_HepaRG_SLCO1B1: Life Technologies and Expression Analysis (LTEA) Assay for solute carrier (SLCO1B1) using HepaRG (AID 2283530)
# Outline: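 Gain or loss of SLCO1B1 mRNA is fitted against the 0.5% DMSO vehicle in human HepaRG liver cells treated 48 h at up to 100 uM in half-log steps. Expression comes from qRT-PCR normalized to endogenous controls.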
# [13] = read-out: sulfotransferase 2A1 (SULT2A1), SULT2A1 (gene 6822); experiment: LTEA_HepaRG_SULT2A1: Life Technologies and Expression Analysis (LTEA) Assay for sulfotransferase 2A1 (SULT2A1) using HepaRG (AID 2283531)
# Outline: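 Cells were plated and cultured 48 h, switched to serum-free induction medium, then dosed in duplicate for 48 h (8 concentrations, max 100 uM). RNA was isolated and SULT2A1 expression measured by qRT-PCR; gain or loss of signal fitted relative to DMSO.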
# [14] = read-out: Transforming Growth Factor (TGFA), TGFA (gene 7039); experiment: LTEA_HepaRG_TGFA: Life Technologies and Expression Analysis (LTEA) Assay for Transforming Growth Factor (TGFA) using HepaRG (AID 2283532)
# Outline: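 Differentiated human HepaRG cells, plated 48 h then switched to serum-free induction medium, were exposed in duplicate for 48 h to 8-point half-log series from 100 uM in 0.5% DMSO. TGFA mRNA measured by qRT-PCR, normalized to ACTB/GAPDH/POLR2A, bidirectional fit versus DMSO.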
# [15] = read-out: Transforming Growth Factor (TGFB1), TGFB1 (gene 7040); experiment: LTEA_HepaRG_TGFB1: Life Technologies and Expression Analysis (LTEA) Assay for Transforming Growth Factor (TGFB1) Transporter using HepaRG (AID 2283533)
# Outline: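 Expression change of TGFB1 in human HepaRG cells is measured after a 48 h chemical exposure, up to 100 uM in 0.5% DMSO vehicle. Curves are fitted in both directions relative to the DMSO baseline.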
# TIMP1, TIMP1 (gene 7076) = experiment: LTEA_HepaRG_TIMP1: Life Technologies and Expression Analysis (LTEA) Assay for TIMP1 using HepaRG (AID 2283534);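 further: TaqMan qRT-PCR signal normalized to ACTB GAPDH and POLR2A housekeeping genes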
# Outline: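 We dosed human liver HepaRG cultures for 48 hours with up to 100 uM test chemical and measured TIMP1 expression by qRT-PCR. Activity in either direction is fitted relative to the 0.5% DMSO vehicle.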
# [16] = read-out: Tumor necrosis factor receptor 1 (TNFRSF1A), TNFRSF1A (gene 7132); experiment: LTEA_HepaRG_TNFRSF1A: Life Technologies and Expression Analysis (LTEA) Assay for Tumor necrosis factor receptor 1 (TNFRSF1A) using HepaRG (AID 2283535)
# Outline: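 Expression of TNFRSF1A in human HepaRG liver cells was measured by qRT-PCR 48 h after chemical dosing (maximum 100 uM). Bidirectional curve fitting used 0.5% DMSO as baseline.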
# [17] = read-out: Thyroid Hormone Responsive (THRSP), THRSP (gene 7069); experiment: LTEA_HepaRG_THRSP: Life Technologies and Expression Analysis (LTEA) Assay for Thyroid Hormone Responsive (THRSP) using HepaRG (AID 2283536)
# Outline: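 Differentiated human HepaRG cells were exposed in duplicate for 48 h in serum-free induction medium to eight concentrations (top 100 uM, half-log steps, 0.5% DMSO). Expression was quantified by TaqMan qRT-PCR, normalized to ACTB, GAPDH and POLR2A, with bidirectional fitting against DMSO.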
# [18] = read-out: Cellular tumor antigen p53 (Homo sapiens) (UniProt P04637); experiment: LTEA_HepaRG_TP53: Life Technologies and Expression Analysis (LTEA) Assay for Tumor Protein P53 (TP53) using HepaRG (AID 2283537)
# Outline: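 Gain or loss of TP53 mRNA signal is scored relative to 0.5% DMSO after 48 h chemical treatment of HepaRG liver cells, tested in duplicate at eight half-log concentrations up to 100 uM.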
# [19] = read-out: UDP glucuronosyltransferase (UGT1A1), UGT1A1 (gene 54658); experiment: LTEA_HepaRG_UGT1A1: Life Technologies and Expression Analysis (LTEA) Assay for UDP glucuronosyltransferase (UGT1A1) using HepaRG (AID 2283538)
# Outline: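 Differentiated human HepaRG cells in serum-free induction medium were exposed in duplicate for 48 h to eight half-log concentrations up to 100 uM in 0.5% DMSO. UGT1A1 mRNA was quantified by TaqMan qRT-PCR, normalized to ACTB, GAPDH and POLR2A, and fitted bidirectionally against DMSO.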
# Chain of Cellular tumor antigen p53 (Homo sapiens) (P04637 whole entry, looked up): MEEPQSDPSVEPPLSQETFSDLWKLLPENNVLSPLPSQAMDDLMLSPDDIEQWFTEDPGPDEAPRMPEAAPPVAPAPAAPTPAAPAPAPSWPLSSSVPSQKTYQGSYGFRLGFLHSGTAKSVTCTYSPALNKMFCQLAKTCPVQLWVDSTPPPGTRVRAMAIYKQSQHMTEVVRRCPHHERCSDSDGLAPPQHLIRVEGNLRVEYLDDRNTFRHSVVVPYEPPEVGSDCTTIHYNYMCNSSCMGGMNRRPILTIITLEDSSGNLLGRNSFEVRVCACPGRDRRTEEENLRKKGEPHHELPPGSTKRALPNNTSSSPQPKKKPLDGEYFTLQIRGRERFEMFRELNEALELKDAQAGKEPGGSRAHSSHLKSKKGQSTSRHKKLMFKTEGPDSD
# Chain of Nuclear factor NF-kappa-B p105 subunit (Homo sapiens) (P19838 whole entry, looked up): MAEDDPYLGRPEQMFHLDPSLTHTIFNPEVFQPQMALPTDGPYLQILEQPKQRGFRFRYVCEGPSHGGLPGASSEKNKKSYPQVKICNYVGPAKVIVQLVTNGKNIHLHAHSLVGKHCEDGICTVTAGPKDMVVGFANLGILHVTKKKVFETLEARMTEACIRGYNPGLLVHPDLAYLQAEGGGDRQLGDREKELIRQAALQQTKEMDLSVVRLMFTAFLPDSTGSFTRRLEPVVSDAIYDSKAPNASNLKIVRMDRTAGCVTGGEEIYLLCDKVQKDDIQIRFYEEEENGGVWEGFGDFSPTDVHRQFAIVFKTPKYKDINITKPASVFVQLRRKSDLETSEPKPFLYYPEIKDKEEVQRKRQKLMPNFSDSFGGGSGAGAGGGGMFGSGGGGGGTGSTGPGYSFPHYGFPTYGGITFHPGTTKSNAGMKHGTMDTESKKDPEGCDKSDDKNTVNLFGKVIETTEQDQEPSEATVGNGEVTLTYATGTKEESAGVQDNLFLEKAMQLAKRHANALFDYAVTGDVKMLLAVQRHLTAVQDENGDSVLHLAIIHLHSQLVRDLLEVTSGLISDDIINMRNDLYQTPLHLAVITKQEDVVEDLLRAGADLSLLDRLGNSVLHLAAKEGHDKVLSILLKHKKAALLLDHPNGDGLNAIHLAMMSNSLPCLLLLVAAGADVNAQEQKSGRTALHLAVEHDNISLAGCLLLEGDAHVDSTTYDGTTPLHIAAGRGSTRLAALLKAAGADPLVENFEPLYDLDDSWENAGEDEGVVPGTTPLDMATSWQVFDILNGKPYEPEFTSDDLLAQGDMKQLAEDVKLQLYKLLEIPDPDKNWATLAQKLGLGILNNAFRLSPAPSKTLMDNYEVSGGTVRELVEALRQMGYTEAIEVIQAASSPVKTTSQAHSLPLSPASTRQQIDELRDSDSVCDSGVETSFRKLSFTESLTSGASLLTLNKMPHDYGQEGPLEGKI
# Chain of Signal transducer and activator of transcription 3 (Homo sapiens) (P40763 whole entry, looked up): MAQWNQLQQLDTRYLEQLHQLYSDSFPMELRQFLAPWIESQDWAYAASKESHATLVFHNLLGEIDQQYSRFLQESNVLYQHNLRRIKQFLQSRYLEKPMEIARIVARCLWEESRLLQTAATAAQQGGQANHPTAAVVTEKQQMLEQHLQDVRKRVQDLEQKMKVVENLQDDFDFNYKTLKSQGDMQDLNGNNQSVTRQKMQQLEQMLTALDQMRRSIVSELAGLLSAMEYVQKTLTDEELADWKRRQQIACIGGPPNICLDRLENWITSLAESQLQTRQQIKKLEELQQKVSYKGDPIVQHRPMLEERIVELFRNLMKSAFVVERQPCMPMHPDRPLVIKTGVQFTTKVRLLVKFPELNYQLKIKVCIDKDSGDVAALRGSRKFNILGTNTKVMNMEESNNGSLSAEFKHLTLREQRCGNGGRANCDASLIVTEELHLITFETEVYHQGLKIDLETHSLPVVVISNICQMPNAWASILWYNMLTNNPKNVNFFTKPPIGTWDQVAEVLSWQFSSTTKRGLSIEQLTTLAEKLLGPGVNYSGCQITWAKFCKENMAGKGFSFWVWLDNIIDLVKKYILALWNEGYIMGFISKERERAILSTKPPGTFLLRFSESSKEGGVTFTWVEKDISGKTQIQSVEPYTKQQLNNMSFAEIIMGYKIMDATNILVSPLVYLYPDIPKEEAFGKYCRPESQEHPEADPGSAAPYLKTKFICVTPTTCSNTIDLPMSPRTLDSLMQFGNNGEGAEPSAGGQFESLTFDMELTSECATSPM
# Chain of Nuclear factor erythroid 2-related factor 2 (Homo sapiens) (Q16236 whole entry, looked up): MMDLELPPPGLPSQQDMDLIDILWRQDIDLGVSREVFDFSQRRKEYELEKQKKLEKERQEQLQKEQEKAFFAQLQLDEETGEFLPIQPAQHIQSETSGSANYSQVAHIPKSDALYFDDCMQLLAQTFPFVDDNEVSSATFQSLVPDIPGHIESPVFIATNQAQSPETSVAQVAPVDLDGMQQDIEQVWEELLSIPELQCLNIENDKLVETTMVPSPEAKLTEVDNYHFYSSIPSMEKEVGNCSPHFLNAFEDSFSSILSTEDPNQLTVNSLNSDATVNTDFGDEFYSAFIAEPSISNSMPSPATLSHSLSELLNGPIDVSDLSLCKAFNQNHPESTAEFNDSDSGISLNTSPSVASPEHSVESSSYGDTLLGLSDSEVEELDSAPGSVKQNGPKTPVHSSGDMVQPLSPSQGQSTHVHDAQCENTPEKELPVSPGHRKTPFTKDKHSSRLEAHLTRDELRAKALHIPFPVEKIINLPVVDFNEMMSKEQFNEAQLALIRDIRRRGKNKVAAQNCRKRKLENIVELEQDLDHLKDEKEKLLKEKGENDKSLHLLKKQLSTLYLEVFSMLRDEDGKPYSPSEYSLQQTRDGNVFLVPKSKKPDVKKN
smiles,measurement,setting,value
Cc1c(COC(=O)[C@@H]2[C@H](/C=C(\Cl)C(F)(F)F)C2(C)C)cccc1-c1ccccc1,outcome,[1],inactive
same,outcome,[2],inactive
same,AC50,[3],0.703 µM (active)
same,outcome,[4],inactive
same,outcome,[5],inactive
same,outcome,[6],inactive
same,outcome,[7],inactive
same,outcome,[8],inactive
same,outcome,[9],inactive
same,outcome,[10],inactive
same,outcome,[11],inactive
same,outcome,[12],inactive
same,outcome,[13],inactive
same,outcome,[14],inactive
same,outcome,[15],inactive
same,outcome,"TIMP1, TIMP1 (gene 7076)",inactive
same,outcome,[16],inactive
same,outcome,[17],inactive
same,outcome,[18],inactive
same,AC50,[19],11.7 µM (active)
Nc1cnn(-c2ccccc2)c(=O)c1Cl,outcome,[1],inactive
same,outcome,[2],inactive
same,outcome,[3],inactive
same,outcome,[4],inactive
same,outcome,[5],inactive
same,outcome,[6],inactive
same,outcome,[7],inactive
same,outcome,[8],inactive
same,outcome,[9],inactive
same,outcome,[10],inactive
same,outcome,[11],inactive
same,outcome,[12],inactive
same,outcome,[13],inactive
same,outcome,[14],inactive
same,outcome,[15],inactive
same,outcome,[16],inactive
same,outcome,[17],inactive
same,outcome,[18],inactive
CC1(C)C(C(=O)OC(C#N)c2cccc(Oc3ccccc3)c2)C1(C)C (configuration not stated),outcome,[1],inactive
same,outcome,[2],inactive
same,outcome,[3],inactive
same,outcome,[4],inactive
same,outcome,[5],inactive
same,outcome,[6],inactive
same,outcome,[7],inactive
same,outcome,[8],inactive
same,outcome,[9],inactive
same,outcome,[10],inactive
same,outcome,[11],inactive
same,outcome,[12],inactive
same,outcome,[13],inactive
same,outcome,[14],inactive
same,outcome,[15],inactive
same,outcome,"TIMP1, TIMP1 (gene 7076)",inactive
same,outcome,[16],inactive
same,outcome,[17],inactive
same,outcome,[18],inactive
CC(C)=CC1C(C(=O)OCc2coc(Cc3ccccc3)c2)C1(C)C (configuration not stated),outcome,[1],inactive
same,outcome,[2],inactive
same,outcome,[3],inactive
same,outcome,[4],inactive
same,outcome,[5],inactive
same,outcome,[6],inactive
same,AC50,[7],50 µM (active)
same,outcome,[8],inactive
same,outcome,[9],inactive
same,outcome,[10],inactive
same,outcome,[11],inactive
same,outcome,[12],inactive
same,outcome,[13],inactive
same,outcome,[14],inactive
same,outcome,[15],inactive
same,outcome,"TIMP1, TIMP1 (gene 7076)",inactive
same,outcome,[16],inactive
same,outcome,[17],inactive
CCOc1cc(C(C)(C)C)ccc1C1COC(c2c(F)cccc2F)=N1 (configuration not stated),outcome,[1],inactive
same,outcome,[2],inactive
same,outcome,[3],inactive
same,outcome,[4],inactive
same,outcome,[5],inactive
same,outcome,[6],inactive
same,outcome,[7],inactive
same,outcome,[8],inactive
same,outcome,[9],inactive
same,outcome,[10],inactive
same,outcome,[11],inactive
same,outcome,[12],inactive
same,AC50,[13],8.25 µM (active)
same,outcome,[14],inactive
same,outcome,[15],inactive
same,outcome,"TIMP1, TIMP1 (gene 7076)",inactive
same,outcome,[16],inactive
same,outcome,[17],inactive
O=C1C2CC=CCC2C(=O)N1SC(Cl)(Cl)Cl (configuration not stated),outcome,[1],inactive
same,outcome,[2],inactive
same,outcome,[3],inactive
same,outcome,[4],inactive
same,outcome,[5],inactive
same,outcome,[6],inactive
same,outcome,[7],inactive
same,outcome,[8],inactive
same,outcome,[9],inactive
same,outcome,[10],inactive
same,outcome,[11],inactive
same,outcome,[12],inactive
same,outcome,[13],inactive
same,outcome,[14],inactive
same,outcome,[15],inactive
same,outcome,"TIMP1, TIMP1 (gene 7076)",inactive
same,outcome,[16],inactive
same,AC50,[17],16.2 µM (active)
same,outcome,[18],inactive
